Experimental data taken from PubChem BioAssay (NCI).
The panel holds about 83,000 compounds, 20% with a hit somewhere; the sample as a whole holds those more often.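 Note: values are percent growth. 100 is the growth of untreated cells, values between 100 and 0 indicate rising inhibition; between -100 and 0 indicates cell death.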 Activity calls are given as the source filed them. The calls were made as follows: active = growth percent below 10; inactive = the rest.

Key:
Assay in all cases: NCI-60 one-dose screen, 48 h (100 = growth as untreated, 0 = no growth, -100 = all killed)
Settings in all cases: 10 µM unless noted
NCI-H226 lung = test system: NCI-H226 lung
NCI-H322M lung = test system: NCI-H322M lung
HOP-62 NSCLC = test system: HOP-62 NSCLC
NCI-H460 lung = test system: NCI-H460 lung
HOP-92 NSCLC = test system: HOP-92 NSCLC
NCI-H522 lung = test system: NCI-H522 lung
A549/ATCC NSCLC = test system: A549/ATCC NSCLC
786-0 renal = test system: 786-0 renal
COLO 205 colon = test system: COLO 205 colon

Measured: growth

O=C(Nc1ccc(S(=O)(=O)NC2CCCCCC2)cc1)C(c1ccccc1)S(=O)(=O)c1ccc(F)cc1 (stereo not given)
inactive: NCI-H322M lung 17.1% | 786-0 renal 20.4%
active: NCI-H226 lung -21.5% | HOP-62 NSCLC -17.4% | NCI-H460 lung 1.37% | HOP-92 NSCLC -12.2% | NCI-H522 lung -16% | A549/ATCC NSCLC -12.4% | COLO 205 colon -18%

Cc1ccccc1NC(=O)c1sc2nc(C)c(C(C)O)cc2c1N (stereo not given)
inactive: NCI-H226 lung 88.6% | NCI-H322M lung 86% | HOP-62 NSCLC 45.1% | NCI-H460 lung 35.4% | HOP-92 NSCLC 47.3% | NCI-H522 lung 32.8% | A549/ATCC NSCLC 36.2% | 786-0 renal 57% | COLO 205 colon 40.5%

O=C1CCC23OC(C(O)c4ccccc4N12)C1C(Br)=NOC13 (stereo not given)
inactive: NCI-H226 lung 110% | NCI-H322M lung 107% | HOP-62 NSCLC 96.8% | NCI-H460 lung 110% | HOP-92 NSCLC 109% | NCI-H522 lung 99.9% | A549/ATCC NSCLC 99.7% | 786-0 renal 94.6% | COLO 205 colon 108%

COc1cc(C)ccc1Oc1nc(Nc2ccc(N3CCOCC3)cc2)ncc1N=Cc1cc(C(F)(F)F)cc(C(F)(F)F)c1
inactive: NCI-H226 lung 55.4% | NCI-H322M lung 79.7% | HOP-62 NSCLC 61.1% | NCI-H460 lung 44.6% | HOP-92 NSCLC 67.8% | NCI-H522 lung 27.3% | A549/ATCC NSCLC 70% | 786-0 renal 76.6% | COLO 205 colon 68.3%

CC(=O)Nc1nc2c(c(N)c1C#N)C(c1cccc(Cl)c1)C1=C(CCCC1=O)N2c1sc2c(c1C#N)CCCC2 (stereo not given)
inactive: NCI-H226 lung 55.5% | NCI-H322M lung 93.3% | HOP-62 NSCLC 67.3% | NCI-H460 lung 53.1% | HOP-92 NSCLC 40.1% | NCI-H522 lung 21.3% | A549/ATCC NSCLC 32.8% | 786-0 renal 57.6% | COLO 205 colon 59.6%

O=C1CCC23OC(c4ccccc4N12)C(O)C(O)C3O (stereo not given)
inactive: NCI-H226 lung 107% | NCI-H322M lung 98.6% | HOP-62 NSCLC 104% | NCI-H460 lung 112% | HOP-92 NSCLC 113% | NCI-H522 lung 81% | A549/ATCC NSCLC 94.5% | 786-0 renal 98.8% | COLO 205 colon 124%

COc1ccc(C(=S)c2cc(OC)c(OC)c(OC)c2)cc1OC(=O)CCl
inactive: NCI-H226 lung 103% | NCI-H322M lung 42.4% | HOP-62 NSCLC 30.9% | HOP-92 NSCLC 54.8% | NCI-H522 lung 12.9% | A549/ATCC NSCLC 21.2% | 786-0 renal 27.4% | COLO 205 colon 16.7%
active: NCI-H460 lung 7.23%

CCc1n(Cc2ccc3ccccc3c2)c2ccccc2[n+]1Cc1ccc2ccccc2c1
inactive: NCI-H226 lung 64.9% | NCI-H322M lung 90.7% | HOP-62 NSCLC 81.3% | NCI-H460 lung 53.6% | HOP-92 NSCLC 21.8% | NCI-H522 lung 12.1% | A549/ATCC NSCLC 74.2% | 786-0 renal 89% | COLO 205 colon 25%

Nc1ccccc1NC(=O)c1ccc(CSc2nc(N3CCOCC3)c3cccn3n2)cc1
inactive: HOP-62 NSCLC 15.5% | NCI-H460 lung 15.3% | A549/ATCC NSCLC 11.8% | 786-0 renal 17.3%
active: NCI-H226 lung 6.52% | HOP-92 NSCLC -6.72% | NCI-H522 lung -50.3% | COLO 205 colon -29%
